{
  "source": "the supplement of paper PMC7380943",
  "key": {"[1]": {"system": "CLZ3 (HCA2 human fibroblast dual HR-NHEJ reporter)", "assay": "NHEJ repair efficiency (GFP+ cells) relative to control (log10 fold); higher = more non-homologous end joining", "conditions": "5 µM; doxycycline 0.5 ug/mL"}, "[2]": {"system": "CLZ3 (HCA2 human fibroblast dual HR-NHEJ reporter)", "assay": "HR repair efficiency (tdTomato+ cells) relative to control (log10 fold); higher = more homologous recombination", "conditions": "5 µM; doxycycline 0.5 ug/mL"}},
  "note": "Where a name gives a salt, the structure may show the parent alone.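 Throughout, for HR repair efficiency (tdTomato+ cells) relative to control: compound given one day before doxycycline, which switches on I-SceI endonuclease expression to create double-strand breaks within the integrated reporter.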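 Throughout, for NHEJ repair efficiency (GFP+ cells) relative to control: compound given one day ahead of doxycycline, which switches on I-SceI endonuclease to cut the chromosomally integrated reporter and create DSBs.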",
  "data": [
    {"molecule": "Cc1nc(C)c(C)nc1C", "note": "[Ligustrazine hydrochloride]", "values": [
      {"measurement": "NHEJ repair efficiency (log10)", "setting": "[1]", "value": 0.0819},
      {"measurement": "HR repair efficiency (log10)", "setting": "[2]", "value": 0.079}
    ]},
    {"molecule": "COc1c(O[C@@H]2O[C@H](CO)[C@@H](O)[C@H](O)[C@H]2O)cc2occ(-c3ccc(O)cc3)c(=O)c2c1O", "note": "[Tectoridin]", "values": [
      {"measurement": "NHEJ repair efficiency (log10)", "setting": "[1]", "value": 0.116},
      {"measurement": "HR repair efficiency (log10)", "setting": "[2]", "value": 0.192}
    ]},
    {"molecule": "COc1cc(CCC(C)=O)ccc1O", "note": "[Zingerone]", "values": [
      {"measurement": "NHEJ repair efficiency (log10)", "setting": "[1]", "value": 0.275},
      {"measurement": "HR repair efficiency (log10)", "setting": "[2]", "value": 0.257}
    ]},
    {"molecule": "C=C(C(=O)O)[C@@H]1CC[C@@H](C)[C@@H]2CCC(C)=C[C@@H]21", "note": "[Artemisinic acid]", "values": [
      {"measurement": "NHEJ repair efficiency (log10)", "setting": "[1]", "value": 0.0135},
      {"measurement": "HR repair efficiency (log10)", "setting": "[2]", "value": 0.116}
    ]},
    {"molecule": "OC[C@H]1O[C@@H](Oc2c(O)cc(O)cc2/C=C/c2ccc(O)cc2)[C@H](O)[C@@H](O)[C@@H]1O", "note": "[2,3,5,4'-Tetrahydroxy Stilbene 2-Ο-Β-D-Glucoside]", "values": [
      {"measurement": "NHEJ repair efficiency (log10)", "setting": "[1]", "value": 0.157},
      {"measurement": "HR repair efficiency (log10)", "setting": "[2]", "value": -0.0324}
    ]},
    {"molecule": "COC(=O)C1=CO[C@@H](O[C@@H]2O[C@H](CO[C@@H]3O[C@H](CO)[C@@H](O)[C@H](O)[C@H]3O)[C@@H](O)[C@H](O)[C@H]2O)[C@@H]2C(CO)=CC[C@H]12", "note": "[Genipin 1-Gentiobioside]", "values": [
      {"measurement": "NHEJ repair efficiency (log10)", "setting": "[1]", "value": 0.0417},
      {"measurement": "HR repair efficiency (log10)", "setting": "[2]", "value": 0.0278}
    ]},
    {"molecule": "COc1ccc(/C=C/c2cc(O)cc(O[C@@H]3O[C@H](CO)[C@@H](O)[C@H](O)[C@H]3O)c2)cc1O", "note": "[Rhapontin]", "values": [
      {"measurement": "NHEJ repair efficiency (log10)", "setting": "[1]", "value": 0.134},
      {"measurement": "HR repair efficiency (log10)", "setting": "[2]", "value": 0.0931}
    ]},
    {"molecule": "O=C(C=Cc1ccc(O)c(O)c1)O[C@H]1[C@H](O)C[C@](O)(C(=O)O)C[C@H]1OC(=O)C=Cc1ccc(O)c(O)c1", "note": "[Isochlorogenic acid C]", "values": [
      {"measurement": "NHEJ repair efficiency (log10)", "setting": "[1]", "value": 0.118},
      {"measurement": "HR repair efficiency (log10)", "setting": "[2]", "value": 0.0227}
    ]},
    {"molecule": "COc1cc(CNC(=O)CCCC/C=C/C(C)C)ccc1O", "note": "[Capsaicin]", "values": [
      {"measurement": "NHEJ repair efficiency (log10)", "setting": "[1]", "value": -0.0748},
      {"measurement": "HR repair efficiency (log10)", "setting": "[2]", "value": -0.0984}
    ]},
    {"molecule": "COc1ccc(-c2oc3c(CC=C(C)C)c(O[C@@H]4O[C@H](CO)[C@@H](O)[C@H](O)[C@H]4O)cc(O)c3c(=O)c2O[C@@H]2O[C@@H](C)[C@H](O)[C@@H](O)[C@H]2O)cc1", "note": "[Icariine]", "values": [
      {"measurement": "NHEJ repair efficiency (log10)", "setting": "[1]", "value": -0.13},
      {"measurement": "HR repair efficiency (log10)", "setting": "[2]", "value": -0.0902}
    ]},
    {"molecule": "C[C@H](CC[C@@]1(O)O[C@H]2C[C@H]3[C@@H]4CC=C5C[C@@H](O[C@@H]6O[C@H](CO)[C@@H](O[C@@H]7O[C@@H](C)[C@H](O)[C@@H](O)[C@H]7O)[C@H](O)[C@H]6O[C@@H]6O[C@@H](C)[C@H](O)[C@@H](O)[C@H]6O)CC[C@]5(C)[C@H]4CC[C@]3(C)[C@H]2[C@@H]1C)CO[C@@H]1O[C@H](CO)[C@@H](O)[C@H](O)[C@H]1O", "note": "[Protodioscin]", "values": [
      {"measurement": "NHEJ repair efficiency (log10)", "setting": "[1]", "value": -0.00725},
      {"measurement": "HR repair efficiency (log10)", "setting": "[2]", "value": -0.042}
    ]},
    {"molecule": "OC[C@H]1O[C@@H](Oc2cc(O)cc(/C=C/c3ccc(O)cc3)c2)[C@H](O)[C@@H](O)[C@@H]1O", "note": "[Polydatin]", "values": [
      {"measurement": "NHEJ repair efficiency (log10)", "setting": "[1]", "value": 0.036},
      {"measurement": "HR repair efficiency (log10)", "setting": "[2]", "value": 0.288}
    ]},
    {"molecule": "C[C@@H](CC[C@@]1(O)O[C@H]2C[C@H]3[C@@H]4CC[C@@H]5C[C@@H](O[C@@H]6O[C@H](CO)[C@H](O)[C@H](O)[C@H]6O[C@@H]6O[C@H](CO)[C@@H](O)[C@H](O)[C@H]6O)CC[C@]5(C)[C@H]4CC[C@]3(C)[C@H]2[C@@H]1C)CO[C@@H]1O[C@H](CO)[C@@H](O)[C@H](O)[C@H]1O", "note": "[Timosaponin b- II]", "values": [
      {"measurement": "NHEJ repair efficiency (log10)", "setting": "[1]", "value": 0.192},
      {"measurement": "HR repair efficiency (log10)", "setting": "[2]", "value": -0.131}
    ]},
    {"molecule": "C=C[C@H]1[C@H](O[C@@H]2O[C@H](CO)[C@@H](O)[C@H](O)[C@H]2O)OC=C(C(=O)OC)[C@H]1CCOC(=O)c1cc(O)c(O)c(O)c1", "note": "[Cornuside]", "values": [
      {"measurement": "NHEJ repair efficiency (log10)", "setting": "[1]", "value": 0.0361},
      {"measurement": "HR repair efficiency (log10)", "setting": "[2]", "value": 0.162}
    ]},
    {"molecule": "C[C@H]1[C@H](C)CC[C@]2(C(=O)O[C@@H]3O[C@H](CO[C@@H]4O[C@H](CO)[C@@H](O[C@@H]5O[C@@H](C)[C@H](O)[C@@H](O)[C@H]5O)[C@H](O)[C@H]4O)[C@@H](O)[C@H](O)[C@H]3O)CC[C@]3(C)C(=CC[C@@H]4[C@@]5(C)C[C@@H](O)[C@H](O)[C@@](C)(CO)[C@@H]5[C@H](O)C[C@]43C)[C@H]12", "note": "[Madecassoside]", "values": [
      {"measurement": "NHEJ repair efficiency (log10)", "setting": "[1]", "value": 0.0946},
      {"measurement": "HR repair efficiency (log10)", "setting": "[2]", "value": 0.19}
    ]},
    {"molecule": "O=C1C[C@@H](c2ccc(O)c(O)c2)Oc2cc(O)cc(O)c21", "note": "[Eriodictyol]", "values": [
      {"measurement": "NHEJ repair efficiency (log10)", "setting": "[1]", "value": -0.0055},
      {"measurement": "HR repair efficiency (log10)", "setting": "[2]", "value": 0.0227}
    ]},
    {"molecule": "O=C(/C=C/c1ccc(O)c(O)c1)OC1CC(OC(=O)/C=C/c2ccc(O)c(O)c2)(C(=O)O)CC(O)C1O", "note": "(stereo not given) [1,3-Dicaffeoylquinic Acid]", "values": [
      {"measurement": "NHEJ repair efficiency (log10)", "setting": "[1]", "value": 0.0818},
      {"measurement": "HR repair efficiency (log10)", "setting": "[2]", "value": -0.0122}
    ]},
    {"molecule": "CC(=O)S[C@@H]1CC2=CC(=O)CC[C@]2(C)[C@H]2CC[C@@]3(C)[C@@H](CC[C@@]34CCC(=O)O4)[C@H]12", "note": "[Spironolactone]", "values": [
      {"measurement": "NHEJ repair efficiency (log10)", "setting": "[1]", "value": 0.15},
      {"measurement": "HR repair efficiency (log10)", "setting": "[2]", "value": -0.0059}
    ]},
    {"molecule": "C=C[C@@H]1CNC(=S)O1", "note": "[Epigoitrin]", "values": [
      {"measurement": "NHEJ repair efficiency (log10)", "setting": "[1]", "value": 0.17},
      {"measurement": "HR repair efficiency (log10)", "setting": "[2]", "value": 0.212}
    ]},
    {"molecule": "C/C1=C\\CC[C@]23O[C@H]2[C@@H](OC3=O)c2c(C)coc2C1", "note": "[Linderane]", "values": [
      {"measurement": "NHEJ repair efficiency (log10)", "setting": "[1]", "value": -0.0245},
      {"measurement": "HR repair efficiency (log10)", "setting": "[2]", "value": 0.0607}
    ]}
  ]
}
